ELG1 repair inh = qHTS screen for small molecules that inhibit ELG1-dependent DNA repair in human embryonic kidney (HEK293T) cells expressing luciferase-tagged ELG1 | HEK293T ELG1-luciferase reporter, luminescence, 16 h; DNA damage induced by 5-fluorouridine | Potency, µM (highest dose often 46.1 µM), without a hit: at the highest dose activity change, negative = inhibition, most hits filed as inhibitors | hit rate 2.3% among 330,000 | AID 504467, 2011; also: % is scaled to controls: 0 for no effect and ±100 for the full control effect; nearly all actives have a fitted effect of over 55% in size
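Luminescence from the luciferase reporter, measured 30 min after ONE-Glo reagent at room temperature, was the read-out. Beforehand, 2,000 cells per well were exposed for 16 hr at 37 °C to 5-fluorouridine together with compound or vehicle.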
FLuc modulator = qHTS profiling assay for firefly luciferase inhibitor/activator using purifed enzyme and Km concentrations of substrates (counterscreen for miR-21 project); Luciferin 4-monooxygenase (Photinus pyralis), P08659; purified FLuc, Km substrates, luminescence inhibition; Potency, µM (doses to about 57.5 µM), inactives show at the top dose activity change, negative = inhibition, hits mostly inhibitors; hit rate 6.9% among 360,000;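 also: plate controls were vehicle for no effect and reference inhibitor for full effect; nearly all actives have a fitted effect of over 55% in size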
Target sequence (P08659 whole entry, looked up): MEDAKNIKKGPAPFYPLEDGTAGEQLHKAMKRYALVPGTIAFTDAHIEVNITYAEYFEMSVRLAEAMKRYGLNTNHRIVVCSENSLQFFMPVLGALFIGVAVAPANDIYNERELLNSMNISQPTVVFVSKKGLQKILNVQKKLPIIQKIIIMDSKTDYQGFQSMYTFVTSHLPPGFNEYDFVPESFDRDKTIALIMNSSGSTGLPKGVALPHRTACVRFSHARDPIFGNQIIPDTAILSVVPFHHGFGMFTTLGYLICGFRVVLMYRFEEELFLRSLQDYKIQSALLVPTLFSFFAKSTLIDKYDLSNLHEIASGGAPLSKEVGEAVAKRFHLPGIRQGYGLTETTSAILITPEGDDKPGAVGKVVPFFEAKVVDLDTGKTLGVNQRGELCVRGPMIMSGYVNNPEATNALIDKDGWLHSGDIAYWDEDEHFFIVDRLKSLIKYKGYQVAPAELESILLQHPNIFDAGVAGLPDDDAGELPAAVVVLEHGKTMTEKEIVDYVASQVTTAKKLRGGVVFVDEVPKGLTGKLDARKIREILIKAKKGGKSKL
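Purified P. pyralis luciferase (10nM final) with 10uM D-luciferin and 10uM ATP (Km levels) in 50mM Tris acetate pH 7.5, 10mM Mg acetate, 0.01% Tween-20, 0.05% BSA; qHTS 6-point titration, ~60 µM downward; luminescence read.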
ELG1 genotoxic = qHTS screen for small molecules that induce genotoxicity in human embryonic kidney (HEK293T) cells expressing luciferase-tagged ELG1; Potency, µM (highest dose often 46 µM), for inactives: at the top dose activity change, positive = activation, most hits filed as activators; hit rate 1.3% among 330,000; HEK293T ELG1-luciferase reporter, luminescence, 16 h; AID 504466, 2011; also: % of control where 0% means no effect; nearly all actives have a fitted effect of over 60% in size
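Genotoxicity was scored as increased ELG1-luciferase reporter signal, measured by ONE-Glo luminescence (30 min, room temperature). Compound or vehicle exposure of the HEK293T reporter cells lasted 16 hr at 37°C.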
SMN2 splice up = qHTS Assay for Enhancers of SMN2 Splice Variant Expression; HEK293 SMN2-luciferase splicing reporter, luminescence, 30-36 h; Potency, µM (doses to about 46.1 µM), without a hit: at the highest dose activity change, positive = activation, actives largely listed as activators; hit rate 2.8% among 210,000; AID 1458, 2008; also: % of control where 0% means no effect; nearly all actives have a fitted effect of over 55% in size
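qHTS luciferase splicing reporter: luminescence rises when SMN2 exon 7 is included in transfected HEK293 cells. Compound exposure lasted 30-36 h at 37C, with 4.5 mM final sodium butyrate as control, followed by a ONE-Glo read.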
NPC1 promoter act = qHTS Assay for NPC1 Promoter Activators; AID 485313, 2010; Huh7 NPC1 promoter luciferase reporter, 24 h; Potency, µM (highest dose often 9.22 µM), without a hit: top-dose activation, actives largely listed as activators; hit rate 2.4% among 320,000; also: % of control where 0% means no effect; nearly all actives have a fitted effect of over 60% in size
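Compounds in DMSO were transferred onto Huh7 NPC1-luciferase reporter cells pre-incubated 2 h; after 24 h at 37 °C, Amplite reagent was dispensed and luminescence recorded 10 min later.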
Rab9 prom act = qHTS Assay for Rab9 Promoter Activators. Huh7 Rab9 promoter-luciferase reporter, luminescence, 24 h. Potency, µM (series often up to 9.22 µM), for the others: at the highest dose activation, negative = inhibition, actives largely listed as activators. hit rate 2.8% among 320,000. AID 485297, 2010; also: % of control where 0% means no effect; nearly all actives have a fitted effect of over 60% in size
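Luminescence from Amplite-detected luciferase (10 minutes, ambient) reports Rab9 promoter activation. Before that, stable Rab9-luciferase Huh7 cells (1500/well, reduced-serum OP-MEM I plus 10% FBS) were exposed to compound for 24 hours at 37C.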
Numbers without * were called inactive; ? = inconclusive; . = not tested or not shown; [ ] = dose if it differs, or a comment. The list is not random: actives were taken first. Their share in the collection is about 9.2%. Calls follow the shape of the dose curve; as a rule, active = well fitted curve in the direction sought with a large enough effect; inconclusive = small, poorly fitted or top-dose-only effect, or another doubt; inactive = no such curve, though single readings can be large; an effect the other way counts as inactive or inconclusive. Potency is read from the fitted curve at half-maximal effect.

SMILES	ELG1 repair inh	FLuc modulator	ELG1 genotoxic	SMN2 splice up	NPC1 promoter act	Rab9 prom act
COc1ccc(NC(=O)Nc2ccc(OC)cc2)cc1	?	-22%	?	?	2.8µM*	2.2µM*
CCOC(=O)c1c(N)n(-c2ccc(Cl)c(Cl)c2)c2nc3ccccc3nc12	.	-1%	.	3%	.	.
CCc1ccccc1NC(=O)c1cccc(NC(=O)/C=C/c2ccco2)c1	?	3µM*	-2%	11%	1%	?
O=C(Cc1ccc(Cl)cc1)Nc1ccccc1C(=O)Nc1ccc(C(=O)O)cc1	?	-20%	11%	-6%	-6%	0%
CS(=O)(=O)N1CCc2cc(C(=O)NCc3ccccc3)ccc21	.	0%	.	1%	.	.
C/C(=N\NC(=O)CN(c1ccccc1)S(C)(=O)=O)c1ccccc1O	16µM*	-11%	-4%	-2%	-4%	-3%
O=c1[nH]c2ccccc2nc1/C=C(\O)C1CC1	14%	-1%	6%	8%	2%	3%
Cc1ccc(C2C(C#N)=C(N)Oc3c2sc2ccccc32)o1 (centres undefined)	8%	13µM*	?	5%	0%	1%
COCCNC(=O)c1nc2ccccc2s1	?	17µM*	16%	14%	0%	26%
CC1CCN(c2ccc3nnc(CCC(=O)Nc4ccc(F)cc4)n3n2)CC1	-1%	0%	-3%	.	-5%	-2%
CC(C)Cn1c(=O)c2sccc2n2c(CCCC(=O)NC3CCCCC3)nnc12	.	-2%	.	.	.	.
Cc1cccc(OCc2nc3ccccc3c(=O)n2N)c1	?	17µM*	?	?	?	?
COc1ccccc1OCCNC(=O)c1cccc(S(=O)(=O)N2CCN(Cc3ccccc3)CC2)c1	21µM*	1%	-5%	.	-2%	1%
CN(C)c1ncc2nc(CCc3ccccc3)c(=O)n(-c3ccccc3)c2n1	.	.	.	-9%	.	.
CCOC(=O)C1CCN(C2=NC(=O)/C(=C/c3ccc(Cl)cc3)S2)CC1	-9%	?	-2%	.	-2%	-2%
Cc1c(C#N)c(O)[nH]c(=O)c1N=Nc1ccc(Cl)c(C(=O)O)c1	-4%	4%	1%	.	-1%	-1%[1.84 µM]
COc1ccccc1CNC(=O)CN(C)Cc1ccc(SC)cc1	-11%	0%	0%	.	0%	12%
CC1CCCCN1CCCNC(=O)Cn1ncc2c3ccccc3n(Cc3ccccc3F)c2c1=O (centres undefined)	.	-1%	.	1%	.	.
O=c1c(-c2cnn(-c3ccccc3)c2)coc2cc(O)ccc12	?	5.4µM*	?	.	2.8µM*	1.8µM*
CSc1nc(N)nc(-c2cccs2)c1C#N	?	?	6%	-11%	1%	1%
CC(=O)N1N=C(c2ccc(C)cc2)OC1c1ccc(C(C)C)cc1 (centres undefined)	?	3µM*	?	?	2.5µM*	2.5µM*
COc1ccc(C(=O)Nc2nc3ccc4nc(C)sc4c3s2)cc1	1%	-10%	2%	-6%	5%	1%
O=C(O)Cc1ccc(NC(=O)c2ccc(Cl)c(Cl)c2)cc1	2%	8.5µM*	12%	12%	2%	-5%
CCCCCn1c(=O)[nH]c2cc(C(=O)N3CCN(c4ccc(C(C)=O)cc4)CC3)ccc2c1=O	5.8µM*	-5%	-15%	.	-25%	-26%
O=C(NNc1ccccc1F)c1ccccc1	15µM*	-5%	9%	.	3%	6%
SMILES	ELG1 repair inh	FLuc modulator	ELG1 genotoxic	SMN2 splice up	NPC1 promoter act	Rab9 prom act
CCOC(=O)c1cccc(NC(=O)c2cnc3ccccc3n2)c1	12%	17µM*	24%	.	?	2µM*
COc1ccccc1-n1cnnc1SCC(=O)Nc1cc(C(C)(C)C)nn1-c1ccccc1	?	-1%	-7%	-34%	1%	1%
O=C(Nc1ccc2c(c1)OCCO2)c1ccc(Cl)c(Cl)c1	?	4.8µM*	2.6µM*	.	1.6µM*	1.4µM*
COc1ccc(C2CC(=O)c3cc(-c4nc(-c5ccc(Cl)cc5)c(C)s4)c(=O)[nH]c3C2)cc1 (centres undefined)	.	-3%	.	-15%	.	.
CCCCN(c1ccccc1)c1ncnc2c1cnn2-c1ccc(Cl)cc1	.	13µM*	.	.	.	.
CCOC(=O)Cc1csc(NC(=O)c2ccoc2C)n1	?	?	15µM*	26%	18%	28%
Cc1ccc(S(=O)(=O)NNc2nc3ccccc3nc2C(F)(F)F)cc1	1%	-14%	-3%	-8%	0%	0%
O=C(Nc1ccccc1C(=O)NCCCN1CCOCC1)c1ccc(Cl)cc1	4%	3%	-9%	.	2%	1%
CC(C)CN1C(=O)c2ccc(C(=O)Nc3ccncc3)cc2C1=O	?	-9%	-4%	-12%	-12%	-5%
CCOC(=O)[C@@H]1[C@H]2COc3cc(OC)ccc3[C@@H]2N2C(=O)N(c3cccc(Cl)c3)C(=O)[C@@]12C	12%	-3%	0%	.	-4%	1%
Oc1[nH]c2ccccc2c1/C=N/c1nccs1	?	12µM*	8%	?	?	?
COc1ccc(C(=O)Nc2nc3cc4c(cc3s2)OCCO4)c(OC)c1	?	0.95µM*	?	.	-3%	-3%
Cc1ccccc1CNC(=O)c1ccc(NC(=O)c2nsc3ccccc23)cc1	.	6.7µM*	.	.	.	.
O=C(CN1CCN(S(=O)(=O)c2cccc(Cl)c2)CC1)NCC1(N2CCOCC2)CCCCC1	-15%	0%	-2%	.	-3%	-7%
Cc1cc(OC(=O)c2ccccc2Cl)cc(=O)n1C	?	15µM*	-1%	13%	-2%	-2%
O=c1[nH]c(=O)n([C@H]2C[C@H](O)[C@@H](CO)O2)cc1Br	10%	3%	12%	10µM*	6%[46.1 µM]	27%[46.1 µM]
CC(=O)c1cc(NC(=O)c2ccc(C)cc2)c(=O)oc1/C=C/N(C)C	?	5.4µM*	3%	?	-1%	21%
O=C(C1CC1)N1CCN(c2nc3c(F)cc(F)cc3s2)CC1	.	-19%	.	.	.	.
CCCc1cc(C(=O)Nc2nccs2)cs1	?	1.9µM*	1.3µM*	4µM*	1.8µM*	1.3µM*
O=C(O)c1ccc(NC(=O)c2cc3ccccc3o2)cc1	?	2.1µM*	?	6.3µM*	?	?
